The text below walks through data of ChEMBL document CHEMBL4513216, “Probing the Open Global Health Chemical Diversity Library for Multistage-Active Starting Points for Next-Generation Antimalarials” (ACS Infect Dis, 2020).

SMILES strings stand for the structures. Out of some 69,000 compounds screened, about 8,600 (12%) showed an effect of 50% or more. Shown is part of a subset that was picked to be rich in strong results.

For the test, the system named is Plasmodium berghei. The experiment in a line: Screen against P. berghei liver stage (PbLuc), transformed with Luciferase, at 10uM. Type of test: functional, HepG2. Particulars: tested at 10 uM.
With `O=C(CCCOc1ccccc1F)Nc1cc[nH]n1`, the INHIBITION worked out at 11.5%.
For `Cc1occc1C(=O)N1CCO[C@H]2[C@H](OCc3cccnc3)CC[C@@H]21`, the INHIBITION was 34.4%.
For the molecule `CC(C)CN1CCN(C(=O)NCc2cccnc2-n2cccn2)CC1`, the INHIBITION was 11%.
Under `c1ccc(COC[C@@H]2CCC[C@]23CN(Cc2nccs2)CCO3)nc1` stands 74.2%.
Under `Cc1ccc2c(c1)SCC(=O)N2CC(=O)N1CCCC1c1cc(C)on1` (centres undefined) stands -1.45%; under `CC(CN1CCCC1=O)NC(=O)c1ccc(-c2ccco2)[nH]c1=O` (centres undefined), 16.6%; under `CN1C[C@@H](O)[C@]2(CCN(C(=O)OCc3ccccc3)C2)S1(=O)=O`, 1.8%.
Under `CSc1nccc(N2CCC3(CCCN(Cc4cccc(C)c4)C3)C2)n1` (centres undefined) stands 69.9%; under `CNc1cccc(C2CCCN(C(=O)c3cncs3)C2)n1` (centres undefined), 5.56%.
As to `Cc1noc(C2CCCN(C(=O)c3cccc(Cl)c3)C2)n1` (centres undefined), the INHIBITION stood at 39.5%.
Regarding `Cc1cccc(COC[C@]23COC[C@H]2CN(c2ncccn2)C3)n1`, the INHIBITION amounted to 38.1%.
To `CCC(C)(CC(=O)O)NC(=O)Cc1ccccc1Br` (centres undefined) belongs -49.7%; to `O=C(O)c1c(-c2cncnc2)ncc2c1CCN(Cc1cccnc1)C2`, 96.1%; to `Cc1cc(NCCNS(C)(=O)=O)nc2cc3c(cc12)CCC3`, -6.88%.
To `CS(=O)(=O)NCCN(CCCO)C1CCc2ccccc21` (centres undefined) belongs 51.7%; to `CCS(=O)(=O)N1CCC(c2nc(C)c(C)c(N3CCCC3)n2)CC1`, 22.35%; to `Cc1ccc(-c2nc(CN3CCCC3Cn3cc(C)cn3)no2)cc1` (centres undefined), 51.3%.
To `CCCS(=O)(=O)N1CCC2(CC1)CN(C(=O)N(C)C)c1ccccc12` belongs 10.7%; to `Cc1nc2cc(=O)[nH]n2c(C)c1CC(=O)Nc1cnn(C)c1`, 15%; to `Cn1ccc(CN2CCC(NC(=O)C3CCCCC3)CC2)cc1=O`, 5.907%.
As to `CCN(CC)c1ncnc2c1CCN(C(=O)Cc1ccccn1)CC2`, the INHIBITION is -49.6%.
To `CC(C)=CCC1(C(=O)O)CCCN(c2cc(N)ncn2)C1` (centres undefined) belongs 46.4%.
Under `CC(OCc1ccccc1)C(=O)NCc1ccc(N(C)C)cc1` (centres undefined) stands 33.3%.
Under `Cc1ccc(C)c2c1NC(=O)C2CC(=O)O` (centres undefined) stands -95.1%; under `CC(C)c1nc2n(n1)CC(NCc1ncc(C(C)(C)C)o1)CC2` (centres undefined), -33.9%; under `CCC(O)CN1CCN(C(=O)c2cccc3[nH]ncc23)CC1` (centres undefined), -29.8%.
For the molecule `CCC(C)N(Cc1cc(C)n[nH]1)Cc1ccccc1Cl` (centres undefined), the INHIBITION was 79%.
To `Cc1c(COC(C)C)cccc1NC(=O)N1CCC(N2CCCC2)C1` (centres undefined) belongs 36.3%; to `CN1CCCC[C@@H]2[C@H]1[C@@H](c1ccccc1)CCN2C(=O)c1ccccc1`, 59.7%.
To `Cc1noc(C)c1CN(C)C(=O)Cn1c(=O)n(C)c2ccccc21` belongs 26.8%; to `COc1cccc2c1N(CC(=O)Nc1ccc(Cl)cn1)CCC2`, 33.1%.
Under `COc1c(C2CCCN2C(=O)c2csc(C3CC3)n2)c(C)nn1C` (centres undefined) stands -21.5%.
On to `COC(=O)CCNC(=O)c1nnn(-c2ccc(C)cc2)c1C1CC1`, for which the INHIBITION came to 49.8%.
Under `CN(C)C[C@H]1OC[C@@H]2CCN(S(=O)(=O)c3ccc(F)cc3)C[C@@H]21` stands 42.7%; under `COCC(=O)N1CCOCC2(CCN(Cc3cccs3)C2)C1` (centres undefined), -13.2%; under `Cc1nncn1CCN1C(=O)CC2(CCCC2)CC1=O`, -23.3%.
Take `COc1ccc(C(=O)N2CC(=O)N(CC3CC3)CC(O)C2)cc1` (centres undefined): the INHIBITION was found to be 42.7%.
To `COc1ccnc(N2CCN(Cc3ncc(C(C)(C)C)o3)CC2)n1` belongs 9.76%; to `COc1ccc(C(=O)Nc2cc(CC(C)C)nn2C)cc1`, 22.3%; to `CC(C)c1ncc(CNC2(c3ccc(Cl)cc3)CC2)cn1`, -33.4%.
To `CC1CC(=O)c2cc(C(=O)N3CCOCC3)c(=O)[nH]c2C1` (centres undefined) belongs 13.9%; to `Cc1ccsc1C(=O)NCc1ccnc(OCC(F)(F)F)c1`, 39.5%; to `CN(C)S(=O)(=O)N1C[C@H]2CC[C@@H](C1)N(Cc1ccc3[nH]ccc3c1)C2`, 31.6%.
Under `CC(C)(C)CN[C@@H]1CO[C@H](CNC(=O)C2CCCC2)[C@H]1O` stands 51%; under `COCCNC(=O)Cn1ccc2ccc(F)cc21`, 17.1%.
Consider `CN1C(=O)CN(C(=O)c2ccc(=O)n(C)c2)c2ccccc21`, for which the INHIBITION was 60.5%.
To `Cc1ncc(C(=O)N2CCCC(n3nc(C)nc3C)C2)c(C(C)C)n1` (centres undefined) belongs -3.15%.
Under `Cc1ccoc1C(=O)N1C[C@@H](N2CCN(C)CC2)[C@H]2OCCC[C@H]21` stands -26.5%; under `COc1cc(N2CCC(c3nccn3Cc3ccccn3)CC2)ncn1`, 8.97%.
To `Cc1cc(-c2cnn(CCNC(=O)C3CCCO3)c2C2CC2)on1` (centres undefined) belongs 40.4%; to `Cc1nc(C)n(CC2CCCN(c3ncnc4[nH]ccc34)C2)n1` (centres undefined), 5.13%; to `NC(=O)[C@@H]1CCCN1C(=O)c1csc(-c2ccc(C(F)(F)F)cc2)n1`, 28.4%.
In the case of `COc1ccccc1C(O)CNc1c(C#N)c(=O)n(C)c(=O)n1C` (centres undefined), the INHIBITION came to 46.2%.
To `O=C(CCn1ccc2ccccc21)Nc1ccnn1CC1CCOC1` (centres undefined) belongs 10.1%.
`Fc1cccc(-c2c[nH]c([C@@H]3COCCN3C3CCOCC3)n2)c1`: the INHIBITION was -24.1%.
As to `O=C(NCC1(O)CCOCC1)c1ccc(F)cc1`, the INHIBITION turned out to be 54.8%.
Under `COCCCNC(=O)CN1CCC(c2ccccc2)C1` (centres undefined) stands -4.99%.
To `Cc1ccc(CN2C[C@@H](c3ccccc3)[C@@]3(CCNC3=O)C2)o1` belongs -2.46%; to `O=C(NCc1ccco1)[C@@H]1CCO[C@@H]2CCN(CC3CC3)C[C@@H]21`, 67.2%; to `CCc1noc(CN2CCN(C(=O)OC(C)(C)C)C(C)C2)n1` (centres undefined), 20.4%.
Take `CC(=O)Nc1nc(CS(=O)(=O)CCCc2ccccc2)cs1`: the INHIBITION is recorded as -25.2%.
Under `CCSCC(C)NCc1cn2ccccc2n1` (centres undefined) stands -20%.
To `N#Cc1ccccc1N1CCCN(CC(=O)Nc2ccccc2Cl)CC1` belongs 63.7%.
On to `O=C1COC2(CCN(CC3CC3)CC2)CN1c1cncnc1`, for which the INHIBITION turned out to be -33.3%.
Under `O=C1COc2ccc(C(=O)NS(=O)(=O)c3ccccc3Cl)cc2N1` stands 14.1%; under `COc1ccc(CCN(C)C2CCCN(Cc3noc(C)n3)C2)cc1` (centres undefined), -42.3%.
To `CS(=O)(=O)N1CCC(n2nnn(-c3ccccc3)c2=O)CC1` belongs 2.7%.
To `Cc1ccc(N2CC[C@@H]3[C@@H]2CCN3C(=O)Cc2cccs2)nn1` belongs 31.2%; to `Cc1ccc(C)c(OCC(O)CN(C)CC(=O)Nc2cc(C)on2)c1` (centres undefined), 84.3%; to `CCN1CCC2(COCc3cnc(NCC4CC4)nc32)C1` (centres undefined), 13.5%.
Take `Cc1noc(C)c1CN1C[C@@H]2C[C@H](C(=O)NCC3CC3)N(C)[C@@H]2C1`: the INHIBITION was determined as 26%.
To `CCOCC1CN(C(=O)Cc2ccccn2)Cc2cnn(CC)c21` (centres undefined) belongs 54.4%; to `COc1ccc(OC)c(CN2CCN(Cc3cscn3)CC2)c1`, 1.06%.
To `CC(Cn1ccnc1)NC(=O)NCCN1CCCCCC1=O` (centres undefined) belongs 5.29%; to `O=C(N1CCCC1)N1CCOCC2(CCN(Cc3cccs3)C2)C1` (centres undefined), 66.8%; to `CCS(=O)(=O)c1ccccc1N1CCC(NC(C)=O)CC1`, 6%.
Under `CN(C)C(=O)CCCS(=O)(=O)Cc1cc(Cl)c2c(c1)OCO2` stands 30.6%.
As for `CCNC(=O)C(C)NC(=O)Nc1ccccc1SC(F)(F)F` (centres undefined), the INHIBITION is listed as 65%.
In the case of `COc1ccc(C(C)NCc2cscn2)cc1Cn1cccn1` (centres undefined), the INHIBITION was 41.4%.
Under `Cc1[nH]c2ccccc2c1-c1ccnc(N[C@@H](C)CO)n1` stands 85.7%; under `CN(Cc1cc2c(cc1OC(F)F)OCO2)Cc1nccn1C`, 43.6%; under `Cc1cc(C)c(CNC(=O)NCc2ccc3c(c2)OCCO3)c(=O)[nH]1`, -54.6%.
To `Cc1nc(NC(=O)NCc2nc3cccc(C)c3n2C)oc1C` belongs 38.6%; to `CCN(CC)CCNC(=O)CCc1c(C)nn(-c2ccccc2Br)c1C`, 6.55%.
To `CCOCc1ccc(CNC2=NCCCN2)cc1` belongs 47.1%; to `O=C(c1ccc2c(c1)[nH]c(=O)n2C1CCC(O)CC1)N1CCOCC1` (centres undefined), 48%; to `O=C(CN1CCCC(Cn2cncn2)C1)NCc1ccccc1F` (centres undefined), 19.4%.
Turning to `CCCS(=O)(=O)N1CCCN(CCCOC)CC1`, the INHIBITION came to -13.6%.
Under `COC(=O)c1ccoc1CN(C)Cc1cc(OC)c(OC)cc1C` stands 7.43%; under `COc1cc(NCc2c(C)noc2C)c(C(=O)N(C)C)cc1OC`, -16.1%.
To `FC(F)(F)c1ccc(-c2cnc(C3CCCN3)cn2)cc1` (centres undefined) belongs 34.675%; to `Cn1cc(CN2CC[C@@H]3[C@@H]2CCN3C(=O)c2cccc(F)c2)cn1`, 10.1%.
To `CS(=O)(=O)N1CCO[C@@H]2CN(Cc3ccc(F)cc3)C[C@@H]2C1` belongs 61.9%; to `CCCc1noc(CCC(=O)Nc2cc(C(F)(F)F)c[nH]c2=O)n1`, 52.2%.
As to `CCN(CC)C(=O)CCCNC(=O)c1csc(NC2CC2)n1`, the INHIBITION was 28%.
Regarding `Cc1ccc(S(=O)(=O)NCCCN2CCC(O)CC2)c(F)c1`, the INHIBITION amounted to 41.4%.
Under `O=C(c1cc[nH]n1)N1CCN(C(c2ccccc2)C(F)(F)F)CC1` (centres undefined) stands 17.1%; under `Cc1ccsc1CN1CC[C@H]2OCC[C@@]2(C(=O)N2CCCO2)C1`, 37.2%.
To `COc1ccc(CN2CC(O)CN(C(=O)C3CCC3)CC2=O)cc1` (centres undefined) belongs 41.1%.
To `CCC(=O)N1CCN(Cc2cnc(C)nc2)[C@H]2CS(=O)(=O)C[C@H]21` belongs 53.1%.
As for `CS(=O)(=O)NCC1CCCCN1C(=O)c1cccc(C(F)(F)F)c1` (centres undefined), the INHIBITION came out at 30.6%.
To `CCOc1cc(CN(C)CCC(=O)OC)ccc1OC(F)F` belongs 54.5%.
Turning to `CN1CCN(c2ncc3c(c2C(=O)O)CCN(C2CCOC2)C3)CC1` (centres undefined), the INHIBITION amounted to 58.5%.
To `c1cnn(Cc2nnc3n2CCCN(CC2CCOCC2)C3)c1` belongs 27.9%; to `CC(Cc1ccco1)NC(=O)Nc1cccnc1` (centres undefined), -10.1%; to `Cc1cc(NC2CCc3nc(C)nn3C2)n2ncnc2n1` (centres undefined), -12.5%.
For `Cc1cccc(C(=O)N(C)C2CCN(c3ccccn3)CC2)c1C`, the INHIBITION worked out at 37.3%.
`CN1CCN(C(=O)N2CCC3(CCCN(C4CCOCC4)C3=O)C2)CC1` (centres undefined): the INHIBITION came to -1.15%.
To `Cc1nnc2n1CCN(CC(=O)N1CCc3ccccc3C1)C2` belongs 50.7%; to `Cc1nc(COC[C@@H]2CC[C@H]3[C@H](CCN3S(C)(=O)=O)O2)cs1`, 25%.
Under `COc1ccccc1C1CC(=O)Nc2nc(N3CCCCC3)sc21` (centres undefined) stands 15.1%; under `CN1CCN(C(=O)c2n[nH]c3c2CN(C2CCOC2)CC3)CC1` (centres undefined), 22.3%.
To `Cc1ccc(CNCC2Cn3nncc3CO2)s1` (centres undefined) belongs 54.8%; to `CCC(O)CNc1nccc(-c2ccc(C)nc2C)n1` (centres undefined), -8.9%.
